Screening results as filed in PubChem BioAssay.
Shown are actives, neighbours in structure and some others; about 0.5% of the full set was active somewhere.
Tat export inh: inhibitors of E. coli Tat protein transport; E. coli MC4100 TorA-mCherry Tat export, fluorescence; inhibition, % at 10 µM; hit rate 0.036% among 340,000; AID 488895;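 active = mean replicate inhibition at least 50% and at least half of replicates individually reaching 50%; inconclusive = only one of the two criteria met; inactive = neither criterion met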;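 also: exported cargo escapes ClpAP degradation while cytoplasmic cargo is degraded and loses fluorescence; 0% = median of neutral control wells and 100% = median of NaSCN control wells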
AddAB inh: less growth of phage-infected E. coli with AddAB; E. coli expressing H. pylori AddAB, absorbance growth; inhibition, % at 11.9 µM; hit rate 0.29% among 330,000; in the data active = inhibition above about 12%;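 also: 0% = vehicle wells of infected cells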
E coli growth-1: E. coli growth inhibition. Escherichia coli growth, OD600, 23 h; hits give low values. hit rate 0.21% among 330,000. OD600 absorbance (concentration not given with the values);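 active = OD600 absorbance below the run mean of sample wells minus 3.6 SD, in any replicate, cut at about 0.56 in these data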
E coli growth-2: bacterial growth inhibition, counter-screen for AddAB inhibitors; hit rate 0.27% among 330,000; E. coli V3065 growth, OD600 absorbance, 18 h; inhibition, % at 11.9 µM;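 active = inhibition above the campaign's mean inhibition across all tested compounds plus 3 SD, cut at about 9.9% in these data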;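 also: uninfected addAB+ strain grown without phage in ampicillin broth; 0% = DMSO wells and 100% = ciprofloxacin 0.95 µg/ml wells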
phage Ecoli inh: E. coli growth loss with phage present | hit rate 0.26% among 360,000 | growth absorbance | inhibition, % at 11.9 µM; in the data active = inhibition above about 11%
RecBCD conf: growth loss of phage-infected V66 E. coli, RecBCD confirmation screen | shares compounds with phage Ecoli inh | E. coli V66 + T4 2- phage, growth OD | inhibition, % at 11.9 µM | hit rate 45% among 890 | AID 651982;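 active = mean inhibition over triplicates exceeding the hit threshold derived in the original primary screen, cut at about 11% in these data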
Ecoli viability: bacterial viability inhibition counter-screen for RecBCD; shares compounds with phage Ecoli inh; E. coli viability, absorbance (OD) growth; inhibition, % at 11.9 µM; hit rate 29% among 890; in the data active = inhibition above about 20%;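 also: E. coli strain V66 grown with compound alone and no phage infection; 0% = bacteria with DMSO vehicle only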
AddAB phage OD: growth loss of phage-infected AddAB E. coli, RecBCD counter-screen; E. coli expressing H. pylori AddAB + T4 phage, OD growth; gene 2 mutant T4, recBCD-deleted host; shares compounds with phage Ecoli inh; inhibition, % at 11.9 µM; hit rate 45% among 890;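 active = mean inhibition above the solvent-only control wells' mean plus 3 SD, cut at about 22% in these data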;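 also: higher means less bacterial growth from phage killing when AddAB is blocked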
Numbers without * were called inactive; i = inactive; u = inconclusive; x = no result shown.

SMILES	Tat export inh	AddAB inh	E coli growth-1	E coli growth-2	phage Ecoli inh	RecBCD conf	Ecoli viability	AddAB phage OD
Oc1c(I)cc(I)c2cccnc12	-4	-1	0.43*	1	23*	26*	30*	25*
COc1ccccc1Nc1nc(NCc2ccco2)c2ccccc2n1	x	-1	0.59	1	4	x	x	x
CC(C)=CC(=O)OC1C2C(CC(C)C3C(O)CC(=O)[C@@]13C)OC(=O)C2C (some centres not stated)	x	x	0.65	x	x	x	x	x
N=c1ccn2c(n1)OC1C(CO)C(O)OC12 (configuration not stated)	x	x	0.63	x	x	x	x	x
O=C(Nc1ccccn1)C(c1ccccc1)c1ccccc1	x	x	x	x	12*	-5	-5	-3
O=C(Nc1ccccc1)Nc1cccc(C(F)(F)F)c1	1	9	0.62	7	11*	6	6	7
COc1cccc(C2c3c(oc4ccccc4c3=O)C(=O)N2CCCN2CCOCC2)c1 (configuration not stated)	29	2	0.68	2	15*	-2	-2	-6
CCN1C(=O)C2C(c3ccc(-c4ccc(F)cc4)c(OC)c3)N[C@@](Cc3ccccc3)(C(=O)OC)C2C1=O (some centres not stated)	x	x	0.7	x	x	x	x	x
CCC(=O)NC(c1cc(Cl)c2cccnc2c1O)C1CC1 (configuration not stated)	5	8	0.68	11*	14*	3	5	7
CNC(=O)Nc1cccc(C(F)(F)F)c1	0	8	0.7	5	10	x	x	x
O=C(Cc1ccccc1)NN=Cc1cccnc1	x	x	0.67	x	x	x	x	x
Brc1ccc(NN=C(N=Nc2nn[nH]n2)c2ccccc2)cc1	x	x	0.6	x	x	x	x	x
NC(=O)C1CC2(CC(c3cccc(NC(=O)COc4ccc(Cl)cc4)c3)=NO2)CN1C(=O)COc1ccc(Cl)cc1 (configuration not stated)	x	x	0.69	x	x	x	x	x
COc1ccc(C(C)=NNC(=O)c2nc(C)cc(C)n2)cc1	x	x	0.7	x	x	x	x	x
Oc1cccc2ccc(Nc3ccccn3)nc12	-15	12	0.62	18*	12*	6	9	5
NC(=S)NN=Cc1nccc2c(C(F)(F)F)cccc12	x	x	x	x	16*	18*	21*	22*
CCOc1ccc(C(Nc2cccnc2)c2cc(Cl)c3cccnc3c2O)cc1 (configuration not stated)	1	10	0.69	20*	17*	2	5	6
CC(=NNC(=O)CC1(C)OCCO1)c1cccs1	x	x	0.68	x	x	x	x	x
O=C1C2C(c3ccc(F)cc3)N3C(=O)N(c4cccc(Br)c4)C(=O)[C@@]3(Cc3ccccc3)C2C(=O)N1C1CCCCC1 (some centres not stated)	x	x	0.73	x	x	x	x	x
CC(C)CC(NC(=O)OC(C)(C)C)C(=O)NC(CO)C(O)C1CC1C(=O)NC1CC1 (configuration not stated)	x	x	0.69	x	x	x	x	x
Nc1nc(=O)n(C2OC(CO)C(O)C2O)cc1F (configuration not stated)	x	x	x	x	21*	26*	21*	53*
CCOc1ccccc1C=NNC(=O)c1nnn(-c2nonc2N)c1CN1CCC(C)CC1	x	x	0.71	x	x	x	x	x
COc1ccc(C=NNc2nnc(C)n2N)cc1OC	x	x	0.7	x	x	x	x	x
O=[N+]([O-])c1ccc2nc(-c3ccc(Cl)cc3)[nH]c2c1	-1	10	0.56	3	11*	3	5	9
Cc1cc(C)cc(NC(=O)c2ccc([N+](=O)[O-])o2)c1	-5	x	0.56	x	10	x	x	x
SMILES	Tat export inh	AddAB inh	E coli growth-1	E coli growth-2	phage Ecoli inh	RecBCD conf	Ecoli viability	AddAB phage OD
CC(=NNC(=O)c1nn(C)c(C)c1Br)c1ccc(NC(=O)C2CCCC2)cc1	x	x	0.75	x	x	x	x	x
O=C(CCc1ccccc1)NC(c1cccs1)c1cc(Cl)c2cccnc2c1O (configuration not stated)	-12	x	0.64	x	17*	9	9	14
Cc1ccc(S(=O)(=O)N2C(c3cccc(Cl)c3)CC=C(C(=O)O)C2c2ccc(F)cc2)cc1 (configuration not stated)	x	x	0.67	x	x	x	x	x
CN(C)c1ccc(Sc2ccc3nc(N)nc(N)c3c2)cc1	x	x	x	x	99*	64*	68*	82*
Cc1ccc(NC(=S)NCc2cccnc2)cc1	-4	4	0.67	4	5	x	x	x
CC=C(C)C(=O)Nc1cccc(C2=NOC3(C2)CC(C(N)=O)N(C(=O)c2cc([N+](=O)[O-])cc([N+](=O)[O-])c2)C3)c1 (configuration not stated)	x	x	0.62	x	x	x	x	x
COc1ccc(C)cc1N=Nc1ccc(O)c2ncccc12	-7	x	0.73	x	18*	6	8	19
COC(=O)c1ccc(NC(=O)Nc2cccc(F)c2)cc1	0	9	0.6	6	12*	4	4	0
CCOc1ccc(Cn2cc(F)c(=O)[nH]c2=O)cc1	-9	2	0.65	1	3	x	x	x
COC(=O)c1ccc(NC(=O)Nc2ccc([N+](=O)[O-])cc2)cc1	13	10	0.42*	9	14*	9	11	4
CN(C)c1ccc(Nc2nc(N)c3ccccc3n2)cc1	-4	1	x	4	2	x	x	x
CC1(C)CC(=O)C(C=Nc2ccc(O)cc2)=C(O)C1	3	0	0.67	0	1	x	x	x
CN1CCSc2ccc(C(=O)Nc3ccc(Cl)cc3)cc21	5	2	x	0	100*	0	0	-3
O=C(O)CCC(=NNC(=O)c1ccc(-c2ccccc2)cc1)c1ccccc1	x	x	0.68	x	x	x	x	x
COc1ccc(NC(=O)N(C)CC2Oc3c(NC(=O)c4nc5ccccc5s4)cccc3C(=O)N(C(C)CO)CC2C)cc1 (configuration not stated)	x	x	0.69	x	x	x	x	x
O=C1C2CCCN2C(c2ccc(F)c(F)c2)N1c1cccc(Cl)c1 (configuration not stated)	-7	2	0.72	1	0	x	x	x
Cc1nc2ccccc2c(=O)n1/N=C/c1ccc([N+](=O)[O-])o1	x	9	x	8	x	x	x	x
O=C(CNCc1ccccc1Cl)Nc1cc(S(=O)(=O)N2CCOCC2)ccc1Cl	1	0	0.63	1	-1	x	x	x
CCNC(=S)NNC(=S)NCc1ccccc1	-5	10	0.72	2	11*	4	3	9
CCCCCCCCCC(=O)N1CCN(c2cc3c(cc2F)c(=O)c(C(=O)O)cn3CC)CC1	0	0	0.56	1	1	x	x	x
CN1CCN(C(=O)N(c2ccccc2)c2ccccc2)CC1	7	1	0.7	0	98*	-3	-2	-1
O=C(CNC(=O)c1[nH]cnc1C(=O)NC(Cc1ccccc1)C(=O)OCc1ccccc1)OCc1ccccc1 (configuration not stated)	x	x	0.72	x	x	x	x	x
Cc1ccc(CON=Cc2c(O)cc(C)oc2=O)cc1	x	x	0.68	x	x	x	x	x
O=C(NNC(=O)c1ccc2c(c1)OCO2)NC12CC3CC(CC(C3)C1)C2	4	9	0.69	6	13*	3	2	3
Cc1nnc(SCC2=C(C(=O)O)N3C(=O)C(NC(=O)Cn4cnnn4)C3SC2)s1 (configuration not stated)	0	-3	0.062*	-1	100*	104*	106*	1
O=Cc1cc(N=Nc2ccccc2Cl)ccc1O	0	7	0.68	7	12*	5	7	1
